An excerpt weighted towards active compounds, which were near 11% of everything screened.
JMJD2A Tudor = inhibitors of human JMJD2A Tudor domain; 4.4% of 390,000 active; AlphaScreen JMJD2A-Tudor / H3K4me3 peptide binding; Potency, µM (top dose mostly 114 µM), for inactives: at the highest dose activity change, negative = inhibition, usual class: inhibitors; further: on the % scale 0 is the no-effect control and ±100 the full control effect; nearly all actives have a fitted effect of over 50% in size
HP1b binding inh = HP1-beta chromodomain-methylated histone interaction inhibition; P83916; AlphaScreen HP1-beta / biotin-H3K9me3 peptide binding; Potency, µM (titrated, usually from 114 µM), inactives show top-dose activity change, negative = inhibition, usual class: inhibitors; 0.56% of 390,000 active; further: nearly all actives have a fitted effect of over 70% in size
Target sequence (P83916 whole entry, looked up): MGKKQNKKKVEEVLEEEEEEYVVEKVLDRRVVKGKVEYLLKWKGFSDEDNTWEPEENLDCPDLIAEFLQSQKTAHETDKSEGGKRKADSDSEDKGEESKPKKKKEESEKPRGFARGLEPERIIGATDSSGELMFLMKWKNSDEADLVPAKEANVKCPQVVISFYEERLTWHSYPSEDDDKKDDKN
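Compound inhibition of the preformed complex between 50 nM HP1-beta and 50 nM biotinylated H3K9me3 peptide was read by AlphaScreen. Buffer was PBS pH 7.4 with 0.01% Tween-20. Incubations ran 30 min at room temperature, with 10 ug/mL donor/acceptor beads.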
BAZ2B block = inhibitors of human BAZ2B bromodomain; AlphaScreen BAZ2B-H3K14Ac peptide displacement; Potency, µM (series often up to 114 µM), for the others: top-dose activity change, negative = inhibition, actives largely listed as inhibitors; Q9UIF8; 4.4% of 360,000 active; further: on the % scale 0 is the no-effect control and ±100 the full control effect; nearly all actives have a fitted effect of over 60% in size
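Inhibition is scored as reduced AlphaScreen emission. The BAZ2B/b-H3(5-23)K14Ac complex (50 nM each) in PBS pH 7.4, 0.01% Tween-20 meets compound (up to 110 uM) for 30 min at RT before bead addition.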
L3MBTL1 block = L3MBTL1 (human) inhibition. AlphaScreen L3MBTL1–H3K9me1 peptide binding. Q9Y468. AID 485360. 0.66% of 230,000 active. Potency, µM (series often up to 57.1 µM), for the others: at the top dose activity, negative = inhibition, most hits filed as inhibitors; further: on the % scale 0 is the no-effect control and ±100 the full control effect; nearly all actives have a fitted effect of over 60% in size
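Read-out is AlphaScreen signal from streptavidin donor and nickel chelate acceptor beads (10 ug/mL final each) bridging L3MBTL1 (50 nM) and biotinylated K9-monomethylated H3(1-15) peptide (75 nM), after 30 min compound exposure at room temperature.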
G9a inh = blocks human histone lysine methyltransferase G9a; Q96KQ7; G9a H3K9 monomethylation, AlphaScreen, 2 h; Potency, µM (series often up to 102 µM), inactives show top-dose activity, negative = inhibition, actives largely listed as inhibitors; 8.8% of 350,000 active; AID 504332; further: on the % scale 0 is the no-effect control and ±100 the full control effect; nearly all actives have a fitted effect of over 75% in size
Target sequence (Q96KQ7 913-1193 limits assumed): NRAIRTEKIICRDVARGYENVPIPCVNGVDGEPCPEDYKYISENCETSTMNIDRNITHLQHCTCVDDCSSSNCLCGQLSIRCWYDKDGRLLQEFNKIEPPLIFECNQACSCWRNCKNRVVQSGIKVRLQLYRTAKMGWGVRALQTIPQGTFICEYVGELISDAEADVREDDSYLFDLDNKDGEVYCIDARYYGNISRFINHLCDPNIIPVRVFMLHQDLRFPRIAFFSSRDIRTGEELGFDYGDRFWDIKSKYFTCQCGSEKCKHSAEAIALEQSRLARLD
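AlphaScreen read-out: biotin-H3K9 peptide (500 nM) methylation by 20 nM enzyme with 20 uM SAM, 2 h at room temperature after 15 min compound preincubation; anti-monomethyl H3K9 antibody plus donor/acceptor beads, 10 min dark.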
Active calls of the source: *; ? = inconclusive; . = no result shown; ! = repeats disagree; [ ] = dose if it differs, or a comment. The call rests on the fitted dose curve; in most records, active means well fitted inhibition curve with a large enough effect; inconclusive means small, poorly fitted or top-dose-only effect; inactive means no such curve, though single readings can be large or run the other way. Potency means the concentration at half of the fitted maximal effect.

SMILES	JMJD2A Tudor	HP1b binding inh	BAZ2B block	L3MBTL1 block	G9a inh
COc1ccc(C)cc1Nc1c2c(nc3ccccc13)CCC2	?	?	-25%	.	-14%
COc1ccc(NC2=CC(=O)CC(c3ccc(C)cc3)C2)c(OC)c1 (stereo not given)	79µM*	-16%	.	.	.
CCn1cc(C(=O)NCc2ccccc2OC)c(=O)c2cc(S(=O)(=O)N3CCCCCC3)ccc21	-20%	24%	.	.	-40%[59 µM]
Cc1ccc(C)c(CN2CCC(CNC(=O)C(CC(C)C)N3Cc4ccccc4C3=O)CC2)c1 (stereo not given)	-5%	12%	-18%	.	?
Oc1ccc(Nc2ccc3ccccc3c2)cc1	40µM*	?	.	.	.
O=C(NNC(=S)Nc1ccccc1)NNC(=S)Nc1ccccc1	-26%	6%	-20%	-17%	14µM*
CCc1ccccc1NC1Nc2cc(C)nn2S1 (stereo not given)	?	17%	-26%	.	1.6µM*
COc1cccc(/C=C/C(=O)c2ccc3c(c2)OCO3)c1OC	-7%	41%	6%	3%	-2%[12.7 µM]
CC1(C)Cc2c(C#N)c(NCC3CCCO3)nc(-c3ccco3)c2CO1 (stereo not given)	41%	96%	11%	22%[11.4 µM]	10µM*
Cc1csc(SC(C)C(=O)NCC2CCCO2)n1 (stereo not given)	-3%	33%	-3%	-4%	40µM*
O=C(CSC1=NC(=O)C(Cc2ccccc2)C(=O)N1)Nc1ncccn1 (stereo not given)	.	.	-6%	-3%	79µM*
CCOC(=O)c1cccc(NC(=O)c2cc3ccccn3n2)c1	-2%	29%	3%	.	-16%[59 µM]
O=C(CC1N=C2c3ccccc3N=C(SCc3ccc(Cl)cc3)N2C1=O)NCc1ccco1 (stereo not given)	?	-12%	?	-6%	50µM*
Cc1ccc(NS(=O)(=O)c2ccc3c(c2)C(Cl)(Cl)C(=O)N3)cc1C	-31%	.	.	.	.
Cc1ccc2[nH]c3c(=O)n(N)c(=O)[nH]c3c2c1	2%	26%	-1%	0%	2%
Fc1cccc(Cl)c1/C=N/n1c(-c2cccnc2)n[nH]c1=S	3.2µM*	3%	?	.	?
O=C(NC1CCCCC1)c1cnn2c1NC(=C1CC1)C=C2C(F)F	.	21%	.	.	.
Cc1cccc(-n2c(O)c(C=Nc3ccc(O)cc3)c3ccccc3c2=O)n1	-24%	10%	?	-9%	50µM*
O=C(CCn1c(=O)sc2ccccc21)Nc1cccnc1	-8%	11%	3%	3%[11.4 µM]	-5%[59 µM]
CCOC(=O)C(=CNNc1cccc(Cl)c1)C(=O)OCC	79µM*	?	-8%	-23%	3.5µM*
CC(C)c1ccc(S(=O)(=O)/N=C2\C=C(NS(=O)(=O)c3ccccc3)C(=O)c3ccccc32)cc1	28µM*	20µM*	7.1µM*	.	6.3µM*
Cc1ccnn1C(C)C(=O)O (stereo not given)	-30%	-1%	-21%	9%	50µM*
CC1(C)CC(=O)C=C(Nc2ccccc2N)C1	11%[57.1 µM]	64%	?	-1%	?
NS(=O)(=O)c1ccc(NC(=O)COC(=O)C2CCCCC2)cc1	-13%	6%	-14%	-10%	0%[12.7 µM]
Cc1ccc2sc(N(CCCN(C)C)C(=O)c3ccc(S(=O)(=O)N4CCOCC4)cc3)nc2c1C	-30%	8%	-7%	-3%	50µM*
SMILES	JMJD2A Tudor	HP1b binding inh	BAZ2B block	L3MBTL1 block	G9a inh
CN(Cc1ccccc1)Cc1nc2c([nH]1)c(=O)[nH]c(=O)n2C	1µM*	16%	11%	-2%[11.4 µM]	27%[12.7 µM]
COc1cc(C(=O)N2CCN(C(=O)c3cc(-c4ccccc4)n[nH]3)CC2)cc(OC)c1OC	-10%	44%	-29%	.	-7%[59 µM]
O=C(OCC#CCSc1nnc(-c2ccccc2)o1)c1ccc(F)cc1	79%	.	.	.	.
CCCOc1ccccc1OCC(=O)Nc1cccc(S(=O)(=O)NC2=NCCC2)c1	-10%	20%	15%	-11%	-42%
Nc1ccc2c(c1)Cc1cc(Cl)c(Cl)cc1-2	-31%	-13%	.	.	.
O=C(c1cc(-c2cccc(O)c2)on1)N1CCCC1	-9%	10%	-1%	.	50µM*
CCCCCCCCCCCCC/C=C/[C@@H](O)[C@H](CO)NC(C)=O	.	.	.	.	25%[59 µM]
CCCn1cc(S(=O)(=O)c2cc(C)ccc2C)c(=O)c2cc(F)c(N3CCN(CC)CC3)cc21	-20%	39%	0%	.	-31%[59 µM]
COc1ccc(C(=O)N/N=C/c2cccc3cccnc23)cc1	56µM*	27%	20µM*	?	48%[12.7 µM]
CCNC(=O)NC(=O)COC(=O)c1ccccc1SCC(=O)NC(=O)NCC	?	?	-2%	-9%	45µM*
CSc1ncc(Cl)c(C(=O)N(Cc2ccc(C)cc2)C2CCS(=O)(=O)C2)n1 (stereo not given)	-14%	20%	-5%	.	7%[59 µM]
COc1cc(C(C(=O)NC2CCCCC2)N(C(=O)Cc2c[nH]c3ccccc23)c2ccccc2C)cc(OC)c1OC (stereo not given)	-29%	0%	?	-14%	40µM*
CCc1cc2c3c(c1)C(C)CC(C)(C)N3C(=O)/C2=C1\SC(=O)NC1=O (stereo not given)	50µM*	?	?	?	25µM*
COc1cc(/C=N/S(=O)(=O)CCc2ccccc2)ccc1O	-10%	19%	-4%	-5%	13%[59 µM]
NC(=S)N=Nc1c(O)n(Cc2ccc(F)cc2)c2ccccc12	-19%	27%	11%	-1%	6%
COc1ccc(Nc2cc(C(=O)NCCCN(C)Cc3ccccc3)c3ccccc3n2)c(OC)c1	32µM*	?	?	.	?
O=C(CSc1nc2c(c(=O)[nH]1)CN(Cc1ccc3c(c1)OCO3)CC2)Nc1cccc(Cl)c1	-23%	6%	-12%	.	?
CC1(C)NC(=O)N(CCCOc2ccccc2Br)C1=O	-12%	7%	5%	.	15%
CCOC(=O)c1nnc2ccnn2c1N	89µM*	2%	-3%	2%	?
CC(Sc1nnc(-c2cccs2)n1N)C(=O)NCC1CCCO1 (stereo not given)	2%	22%	4%	3%	50µM*

Screening data as filed in PubChem.
